From the supplement of paper PMC6897291
Structures can show the parent of a compound that is named as a salt.

system: U-2932; experiment: growth inhibition by drug alone (1 - RLU/untreated control) (fraction); higher = stronger inhibition; settings: 10 nM; time (day): 5; 177Lu-lilotomab satetraxetan 0 ug/ml
Outline: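 Plates pre-printed with the Selleck Cambridge Cancer Compound library at 10/100 nM (RIVA) or 10/1,000 nM (U-2932) received 3,000 cells/well. These cells had been washed after 18 h untreated or with a radiolabelled anti-CD37 antibody conjugate (~600 MBq/mg; 0.5 µg/ml RIVA, 1 µg/ml U-2932). Growth inhibition was obtained from RealTime-Glo luminescence in relation to untreated no-drug wells. Each daily read from day 3, taken after 1 h at 37°C, was converted as 1 − RLU/mean of 48 such wells per plate.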

Compound	growth inhibition by drug alone
COc1ccc(S(=O)(=O)Nc2cccnc2Nc2ccc(O)cc2)cc1	-0.0159
C[C@]12CCC(=O)C=C1CC[C@@H]1[C@@H]2[C@@H](O)C[C@@]2(C)[C@H]1CC[C@]2(O)C(=O)CO [Hydrocortisone (Cortisol)]	0.0156
COc1cc(OC2CCN(C)CC2)ccc1Nc1ncc2c(n1)n(C1CCCC1)c(=O)n2C	-0.0615
Nc1nc(F)nc2c1ncn2[C@@H]1O[C@H](CO)[C@@H](O)[C@@H]1O [Fludarabine (Fludara)]	-0.102
Nc1nc(Nc2ccc(S(N)(=O)=O)cc2)nn1C(=O)c1c(F)cccc1F	0.0243
Nc1ncn([C@@H]2O[C@H](CO)[C@@H](O)[C@H]2O)c(=O)n1 [Azacitidine (Vidaza)]	-0.0726
COc1cc2nccc(Oc3ccc(NC(=O)NC4CC4)c(Cl)c3)c2cc1C(N)=O [E7080 (Lenvatinib)]	-0.0262
Nc1ccn([C@@H]2O[C@H](CO)[C@@H](O)[C@@H]2O)c(=O)n1 [Cytarabine]	-0.0299
Nc1cccc2c1C(=O)N(C1CCC(=O)NC1=O)C2=O (stereo not drawn) [Pomalidomide]	-0.0587
CN(C)c1nc(N(C)C)nc(N(C)C)n1 [Altretamine (Hexalen)]	-0.0583
Cc1[nH]c(/C=C2\C(=O)Nc3ccc(S(=O)(=O)N(C)c4cccc(Cl)c4)cc32)c(C)c1C(=O)N1CCN(C)CC1	-0.0727
O=C(O[C@@H]1Cc2c(O)cc(O)cc2O[C@@H]1c1cc(O)c(O)c(O)c1)c1cc(O)c(O)c(O)c1 [(-)-Epigallocatechin gallate]	-0.149
CCc1c2c(nc3ccc(OC(=O)N4CCC(N5CCCCC5)CC4)cc13)-c1cc3c(c(=O)n1C2)COC(=O)[C@]3(O)CC [Irinotecan HCl Trihydrate (Campto)]	-0.109
S=C(NCc1ccc2c(c1)OCO2)N1CCN(c2ncnc3c2oc2ccccc23)CC1 [Amuvatinib (MP-470)]	-0.0674
COc1ccc2c3n(c(=NC(=O)c4cccnc4)nc2c1OC)CCN3	-0.0391
C#Cc1cccc(Nc2ncnc3cc(OCCOC)c(OCCOC)cc23)c1 [Erlotinib HCl]	0.131
Cc1ccc(-c2cc(C(F)(F)F)nn2-c2ccc(S(N)(=O)=O)cc2)cc1 [Celecoxib]	-0.00842
N#CC[C@H](C1CCCC1)n1cc(-c2ncnc3[nH]ccc23)cn1	-0.0548
CCc1cncnc1N1CCN(Cc2nc3ccc(C(F)(F)F)cc3[nH]2)CC1	-0.0751

Compound	growth inhibition by drug alone
CCN(CC)C(=S)SSC(=S)N(CC)CC [Disulfiram (Antabuse)]	-0.018
CC(C)[C@H](C(=O)Nc1ccc(C(=O)NO)cc1)c1ccccc1	-0.0183
CC(=O)O[C@]1(C(C)=O)CC[C@H]2[C@@H]3C=C(C)C4=CC(=O)CC[C@]4(C)[C@H]3CC[C@@]21C [Megestrol Acetate]	0.0591
COc1cc2ncnc(Nc3cccc(Br)c3)c2cc1OC	-0.0462
N#Cc1ccc(C(c2ccc(C#N)cc2)n2cncn2)cc1 [Letrozole]	-0.0521
CC(=O)c1c(C)c2cnc(Nc3ccc(N4CCNCC4)cn3)nc2n(C2CCCC2)c1=O	-0.0177
COc1cccc2c1C(=O)c1c(O)c3c(c(O)c1C2=O)C[C@@](O)(C(=O)CO)C[C@@H]3O[C@H]1C[C@H](N)[C@H](O)[C@H](C)O1 [Doxorubicin (Adriamycin)]	0.356
CC(C)(C)c1[nH]cnc1/C=c1\[nH]c(=O)/c(=C/c2ccccc2)[nH]c1=O [NPI-2358 (Plinabulin)]	0.0507
COc1cc(Nc2ncc3c(n2)-c2ccc(Cl)cc2C(c2c(F)cccc2OC)=NC3)ccc1C(=O)O [MLN8237 (Alisertib)]	-0.0513
O=c1[nH]cc(F)c(=O)[nH]1 [Adrucil (Fluorouracil)]	0.0184
CC(C)c1ccc(Cn2ccc3c4c(N)nc(NC5CC5)nc4ccc32)cc1	0.0759
CC/C(=C(\c1ccccc1)c1ccc(OCCN(C)C)cc1)c1ccccc1 [Tamoxifen Citrate (Nolvadex)]	-0.0313
Cn1cc(C2=C(c3ccc(Cl)cc3Cl)C(=O)NC2=O)c2ccccc21	0.113
c1ccc(-c2nn3c(c2-c2ccnc4cc(OCCN5CCOCC5)ccc24)CCC3)nc1	0.0259
O=C(NCCS(=O)(=O)c1ccc(C(F)(F)F)cn1)c1ccc(Cl)cc1	-0.0367
Cc1ccc(S(=O)(=O)C=CC#N)cc1	-0.0275
CCC1=C[C@@H]2CN(C1)Cc1c([nH]c3ccccc13)[C@@](C(=O)OC)(c1cc3c(cc1OC)N(C)[C@H]1[C@@](O)(C(=O)OC)[C@H](OC(C)=O)[C@]4(CC)C=CCN5CC[C@]31[C@@H]54)C2 [Vinorelbine (Navelbine)]	0.595
Cc1cc(Nc2cc(N3CCN(C)CC3)nc(/C=C/c3ccccc3)n2)n[nH]1	-0.0606
CN(N=O)C(=O)N[C@@H](C=O)[C@@H](O)[C@H](O)[C@H](O)CO [Streptozotocin (Zanosar)]	-0.0365
